Bioassay records (PubChem BioAssay)
Tau ThT inhib – blocks human tau fibril formation measured by thioflavin T; P10636; AID 1460; Potency, µM (highest dose often 57.4 µM), for inactives: top-dose activity, negative = inhibition, usual class: inhibitors; recombinant tau K18 P301L, heparin-induced fibrillization, ThT fluorescence; 270,000 compounds, 2.1% hits; further: nearly all actives have a fitted effect of over 55% in size
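Heparin-induced fibrillization of the P301L-mutant K18 repeat-domain fragment of human tau was followed by ThT binding in quantitative high-throughput format.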
HPGD inh – blocks human HPGD enzyme activity; P15428; purified HPGD, NADH fluorescence kinetic, PGE2 substrate; Potency, µM, without a hit: top-dose activity change, negative = inhibition, usual class: inhibitors; 150,000 compounds, 4.3% hits; active means well fitted inhibition curve with a large enough effect, not every such curve was filed as active; inconclusive means small, poorly fitted or top-dose-only effect, or another doubt; inactive means no such curve, though single readings can be large or run the other way
Target sequence (P15428 whole entry, looked up): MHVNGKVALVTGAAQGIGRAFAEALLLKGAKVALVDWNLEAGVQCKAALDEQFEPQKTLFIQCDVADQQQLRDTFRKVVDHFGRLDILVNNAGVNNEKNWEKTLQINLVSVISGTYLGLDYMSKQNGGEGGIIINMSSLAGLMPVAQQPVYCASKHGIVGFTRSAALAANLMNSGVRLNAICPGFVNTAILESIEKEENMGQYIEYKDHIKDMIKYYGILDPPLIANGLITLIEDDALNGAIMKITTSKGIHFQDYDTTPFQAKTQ
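20 nM HPGD preincubated 15 min at room temperature with compound in 50 mM Tris-HCl pH 8, 0.01% Tween 20. Started with 1 mM NAD+ and 30 uM prostaglandin E2; NADH fluorescence (360/450 nm) read 5 times over 30-s intervals, last minus first.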
NPSR antagonist – neuropeptide S receptor (human) antagonism, cAMP; CHO-NPSR cells, cAMP TR-FRET, antagonist mode; Potency, µM (titrated, usually from 38.3 µM), inactives show at the top dose activity change, negative = inhibition, actives largely listed as inhibitors; 220,000 compounds, 1% hits; further: nearly all actives have a fitted effect of over 50% in size
Target sequence (Q6W5P4 whole entry, looked up): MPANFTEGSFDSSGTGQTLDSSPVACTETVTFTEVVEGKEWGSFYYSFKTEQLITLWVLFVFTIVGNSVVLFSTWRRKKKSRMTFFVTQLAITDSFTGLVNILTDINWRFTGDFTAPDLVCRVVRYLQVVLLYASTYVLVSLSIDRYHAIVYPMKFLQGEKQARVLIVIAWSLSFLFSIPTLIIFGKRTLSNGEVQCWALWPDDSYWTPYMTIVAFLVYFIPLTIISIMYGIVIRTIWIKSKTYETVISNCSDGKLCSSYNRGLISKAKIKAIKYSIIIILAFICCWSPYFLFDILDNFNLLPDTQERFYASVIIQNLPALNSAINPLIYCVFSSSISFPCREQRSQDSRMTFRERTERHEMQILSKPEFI
Tau FP inhib – tau fibrillization inhibition (FP); AID 1468; Potency, µM (series often up to 57.7 µM), for the others: at the top dose activity, negative = inhibition, actives largely listed as inhibitors; P10636; K18 P301L tau heparin fibrillization, Alexa594 FP, 6 h; 280,000 compounds, 0.39% hits; further: nearly all actives have a fitted effect of over 55% in size
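Read-out: fluorescence polarization of Alexa 594-labeled tau (0.24 uM), 555 nm excitation, 632 nm emission. Mixtures held 15 uM unlabeled K18 P301L, compound and 20 uM heparin, pH 7 acetate buffer, incubated 6 hr at 37 C.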
ALDH1A1 block – ALDH1A1 (human) enzyme inhibition; AID 1030; Potency, µM (top dose mostly 75.3 µM), for inactives: at the top dose activity, negative = inhibition, most hits filed as inhibitors; P00352; Purified ALDH1A1, NADH fluorescence, propionaldehyde substrate; 220,000 compounds, 7.3% hits; active means well fitted inhibition curve with a large enough effect, not every such curve was filed as active; inconclusive means small, poorly fitted or top-dose-only effect, or another doubt; inactive means no such curve, though single readings can be large or run the other way;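 further: plate controls were no enzyme wells and a reference inhibitor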
Tau fluor counter – counter-screen for tau fibril formation inhibitors; tau K18 P301L (four-repeat tau fragment) Alexa594 fluorescence, heparin fibrillization; 280,000 compounds, 0.93% hits; AID 1463; Potency, µM (top dose mostly 57.7 µM), for inactives: at the top dose activity change, negative = decrease; further: nearly all actives have a fitted effect of over 55% in size
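Human K18 P301L tau (15 uM unlabeled plus 0.24 uM Alexa 594-labeled, final) in 100 mM sodium acetate pH 7 was mixed with compound and 20 uM heparin and incubated 6 hr at 37 C.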
Active calls of the source: *; ? = inconclusive; · = no result given; ! = not confirmed by another sample; [ ] = remark or other dose. Rows were chosen to be rich in hits. Some 9.5% of all compounds tested hit in one or more screens of this group. Unless noted, the call rests on the fitted dose curve; in most records, active means well fitted curve in the direction sought with a large enough effect; inconclusive means small, poorly fitted or top-dose-only effect, or another doubt; inactive means no such curve, though single readings can be large; an effect the other way counts as inactive or inconclusive. Unless noted, on the % scale 0 is the no-effect control and ±100 the full control effect; potency means the concentration at half of the fitted maximal effect.

SMILES	Tau ThT inhib	HPGD inh	NPSR antagonist	Tau FP inhib	ALDH1A1 block	Tau fluor counter
CC(C)(C)OC(=O)NCCCC[C@H](NC(=O)c1nc[nH]c1C(=O)NC1CCN(C(=O)OC(C)(C)C)CC1)C(=O)OC(C)(C)C	0%	·	10µM*	1%	·	1%
CCC(Oc1ccccc1)C(=O)Nc1nnc(S(=O)(=O)N2CCCC2)s1 (stereo unspecified)	?	·	·	-11%	·	-16%
Cc1ccc(Cl)cc1N1CCN(C(=O)c2ccc(CN3CCOCC3)cc2)CC1	-11%	-6%	-21%[46.1 µM]	-4%	-4%	7%
O=C(O)CCn1c(SCc2cccc3ccccc23)nc2ccccc21	-19%	-21%	-5%[46.1 µM]	-3%	6%	-10%
Cn1c(=O)c2nc3ccc(NC(=O)C(F)(F)F)cc3nc2n(C)c1=O	11%	·	·	-1%	·	-6%
Cc1ccccc1-n1nnnc1SCC(=O)N(C)C1CCS(=O)(=O)C1 (stereo unspecified)	-4%	·	7%	-4%	11µM*	-5%
COc1ccc(S(=O)(=O)N2CCC(C(=O)NCc3ccccn3)CC2)cc1C	0%	-8%	0%[46.1 µM]	3%	-12%	7%
Cc1ccc(CNc2ccc(Cl)cc2[N+](=O)[O-])cc1	?	-25%	-18%[46.1 µM]	-3%	-6%	-25%
CCOC(=O)CNc1c(-c2ccc(O)cc2)nc2ccc(Cl)cn12	?	-30%	-14%[46.1 µM]	12%	7.1µM*	-28%
O=C(CSC1=NCCS1)N1CCCCCC1	-7%	28µM*	3%[46.1 µM]	0%	5%	1%
CCc1nc2ccc(C(=O)N3CCN(c4ccccc4F)CC3)cc2nc1CC	13%	·	·	5%	·	9%
C=CCNC(=O)NC(=O)COC(=O)/C(C#N)=C/c1ccc(OC)cc1	-13%	·	3%	4%	25µM*	-15%
COc1cc(OC)cc(-c2nc3nc(C)c(CCC(=O)Nc4ccc(C)cc4C)c(C)n3n2)c1	?	·	·	7%	·	-19%
COc1ccccc1NC(=O)CCSCCC(=O)Nc1ccccc1OC	9%	-16%	1%	-2%	14µM*	12%
COc1ccccc1OCc1ccc(C(=O)NN)cc1	?	-1%	-5%[46.1 µM]	-5%	14µM*	-5%
Cc1ccccc1Nc1oc(-c2ccccc2)nc1CCc1ccccc1	-8%	-6%	·	?	?	-15%
COCCNc1nnnc2c1sc1nc(N3CCOCC3)c3c(c12)CCCC3	-4%	·	-4%	-4%	2%	1%
Cc1ccc(N2C(=O)CS/C2=C(\C(Cl)=C(Cl)Cl)[N+](=O)[O-])cc1	25µM*	-2%	-27%[46.1 µM]	?	20µM*	?
O=C(NCCc1csc(-c2cccnc2)n1)c1ccc(F)c(F)c1	2%	·	·	-8%	·	-4%
CCOC(=O)CCN1C(=O)[C@H]2[C@H]3[C@H](O)[C@H](O)C/C(=N/OCc4ccccc4)[C@@H]3CC[C@@H]2C1=O	-2%[11.5 µM]	·	·	0%[11.6 µM]	-9%[13.5 µM]	-4%[11.6 µM]
Cc1cc(O)c(/C=N/Nc2ccccc2)c(=O)o1	?	-30%	-29%[46.1 µM]	-4%	7.9µM*	-16%
Oc1ccc(Br)cc1-c1cc(-c2ccc(Cl)cc2)n[nH]1	?	?	?	?	8%	?
CCN(C(=O)COc1cc(=O)n(CC)c2ccccc12)c1cccc(Cl)c1	-7%	-3%	-11%[46.1 µM]	15%	6.3µM*	16%
Cc1ccc(Nc2c([N+](=O)[O-])cc(C(=O)N3CC(=O)Nc4ccccc43)cc2[N+](=O)[O-])c(C)c1	?	16µM*	?	6%	8%	?
CCCn1c2ccccc2c2cnn(CC(=O)Nc3ccc(C)cc3Br)c(=O)c21	0%	·	·	-12%	·	-8%
SMILES	Tau ThT inhib	HPGD inh	NPSR antagonist	Tau FP inhib	ALDH1A1 block	Tau fluor counter
N#Cc1c(N)oc(-c2ccco2)c1-c1ccco1	14µM*	?	-10%[46.1 µM]	-6%	?	?
CC(C)(C)c1ccc(C(=O)CSc2nc3ccccc3c(=O)[nH]2)cc1	3%	-15%	?	-10%	?	-12%
CC1(C)CC(=O)C2=C(C1)Nc1ccccc1NC2c1cccnc1 (stereo unspecified)	-2%	-14%	-10%[46.1 µM]	-5%	10%	0%
CCn1c2ccccc2c2cc(/C=N/O)ccc21	-10%	·	9%	3%	-1%	-15%
COc1ccc(N2COC3c4cccc5cccc(c45)C32)cc1 (stereo unspecified)	?	-20%	-11%[46.1 µM]	-4%	19µM*	?
O=C(Oc1ccc(N(Cc2cccs2)C2=NS(=O)(=O)c3ccccc32)cc1)c1ccc(Cl)cc1	-10%	-21%	?	?	22µM*	-5%
Cc1nc2ccc(-c3nc4cc(N)ccc4o3)cc2[nH]1	?	?	13%[46.1 µM]	-1%	?	-23%
COc1ccc(C(=O)Nc2ccc(C3(C#N)CCCC3)cc2)cc1	?	·	0%	-16%	1.3µM*	-21%
CCCCC(CC)COC(=O)COc1ccc(Cl)cc1Cl (stereo unspecified)	·	-5%	·	·	?	·
Oc1ccc(Br)cc1/C=N/Nc1nc(N2CCCCC2)nc(N2CCOCC2)n1	-1%	·	?	?	5%	?
CO/N=C/NC(=O)c1c(OC)ccnc1Oc1ccccc1	12%	-8%	-4%[46.1 µM]	3%	6.3µM*	6%
CSc1ccc(S(=O)(=O)N2CCN(Cc3ccc4c(c3)OCO4)CC2)cc1	-12%	-3%	-21%	-4%	14µM*	-29%
O=C(Cn1c(-c2cccs2)cc2ccccc21)N1CCN(c2ccc(F)cc2)CC1	0%	·	·	-5%	·	-13%
O=C(CN1CCN(c2ccc(Cl)cc2)CC1)c1ccc2c(c1)OCO2	?	-7%	-10%[46.1 µM]	0%	8.9µM*	-12%
CCn1c(C)nc2cc(C(=O)NNC(=S)Nc3ccccc3)ccc21	1%	·	13%	1%	2%	8%
COC(=O)c1cc2occc2n1Cc1ccc(F)cc1Cl	?	·	·	-13%	·	-27%
Cc1cc(C(=O)COC(=O)C2=COCCO2)c(C)n1-c1ccc2c(c1)OCO2	?	16µM*	-23%[46.1 µM]	2%	16µM*	-2%
Cc1cc(C)c(NC(=O)C2CSCCS2)c(C)c1 (stereo unspecified)	3%	22µM*	1%[46.1 µM]	1%	-4%	7%
CCN(Cc1ccccc1)S(=O)(=O)c1ccc2[nH]c3c(c2c1)CCCCC3	0%	·	·	2%	·	7.9µM*[quencher]
CC(C)CCNC(=O)c1ccc(Cn2c(=O)c3cccn3c3cccnc32)cc1	3%	·	·	-7%	·	-8%
Cn1c(N=NC(=O)c2ccccc2)c(O)c2ccccc21	13µM*	-15%	-40%	-9%	?	?
COc1ccc(/C=C/C(=O)NC(=S)NNC(=O)c2cccnc2)cc1OC	?	32µM*	-8%[46.1 µM]	-9%	4%	-2%
